Measurements reported in PubChem BioAssay (EPA / NIEHS).
Several values for one entry are separate records, joined by “and”; a condition that tells them apart may be missing. Equal values may be shown once. Some compounds were tested as several samples or in several runs, with calls that do not always agree. Activity calls are given as the source filed them. How the source made its calls: active means hit-call score of the fitted dose curve at least 0.9, where 1 is the maximum; inactive means score below 0.9.

Assay: ATG_RORE_CIS: Attagene CIS-FACTORIAL HepG2 Assay for human RAR-related Orphan Receptor Element (RORE) (AID 2282959)
Settings: HepG2 Attagene cis-factorial RORE reporter, mRNA; actives raise or lower the signal
Procedure: ATG_CIS is a cell-based, multiplexed-readout assay that uses HepG2, a human liver cell line, with measurements taken at 24 hours after chemical dosing in a 24-well plate.ATG_RORE_CIS is one of 52 assay component(s) measured or calculated from the ATG_CIS assay. It is designed to make measurements of mRNA induction, a form of inducible reporter, as detected with fluorescence intensity signals by Reverse transcription polymerase chain reaction (RT-PCR) and Capillary electrophoresis technology.Data from the assay component ATG_RORE_CIS was analyzed into 1 assay endpoint. This assay endpoint, ATG_RORE_CIS, was analyzed with bidirectional fitting relative to DMSO as the negative control and baseline of activity. Using a type of inducible reporter, measures of mRNA for gain or loss-of-signal activity can be used to understand the reporter gene at the transcription factor-level as they relate to the gene RORA and RORB and RORC. Furthermore, this assay endpoint can be referred to as a primary readout, because this assay has produced multiple assay endpoints where this one serves a reporter gene function. To generalize the intended target to other relatable targets, this assay endpoint is annotated to the nuclear receptor intended target family, where the subfamily is orphan.
Human liver HepG2 cells are transiently transfected with multiple reporter transcription units (MRTUs) in 6-well plates using FuGene 6 reagent (Roche; 3 ml FuGene/1 mg DNA). The MRTU constructs are regulated by a cis-regulating element (promoter). […] A major difference between the CIS and TRANS system is that in CIS activities of endogenous TFs are measured, whereas the TRANS assay evaluates changes in activities of exogenous, chimeric NR-Gal4 proteins. […] At the end of 24 hour incubation, total RNA was isolated using TriZol reagent (Invitrogen). The isolated RNA is then reverse-transcribed using oligo(dT) primer and Mo-MLV reverse transcriptase (Invitrogen) with DNAse I (Ambion) treatment for 30 min. The one-tenth of the produced cDNA was amplified by PCR using Taq DNA polymerase (Invitrogen) and two reporter sequence-specific primers. The PCR products were fluorescently labeled by primer extension with 6-arboxyfluorescein (6-FAM) 5'-labeled reporter sequence-specific primer (2 min at 95 C, 20 s at 68 C and 10 min at 72 C) and these products were digested with 5U of HpaI (New England Biolabs) for 2h at 37 C. The fragments were purified using Qiaquick PCR columns (Qiagen), analyzed on an ABI 3130xL genetic analyzer (Applied Biosystems) with peak positions identified by using a set of X-rhodamine (ROX)-labeled MapMarker1000 molecular weight standards (BioVentures). The raw capillary electrophoresis data was processed using Attagraph software (Attagene).

| SMILES | outcome | AC50 |
| --- | --- | --- |
| CCCCCCC(C)O (stereo not given) | inactive | – |
| O=C1OCc2ccccc21 | inactive | – |
| NC(=O)NC(N)=O | inactive | – |
| CCCCCCCCCC(=O)OCC | inactive | – |
| CC(C)Cc1ccccc1 | inactive | – |
| CC(C)Cc1ccc(C(C)C(=O)O)cc1 (stereo not given) | inactive | – |
| CCCCCCCCCO | inactive | – |
| CCn1cc(C(=O)O)c(=O)c2ccc(C)nc21 | inactive | – |
| CCC(C)COC(=O)CC(C)C (stereo not given) | inactive | – |
| NS(=O)(=O)c1cc(C(=O)O)c(NCc2ccco2)cc1Cl | inactive | – |
| CCCc1ccc(N)cc1 | inactive | – |
| COc1ccccc1NC(=O)CC(C)=O | inactive | – |
| O=C(O)c1cc2ccccc2cc1O | inactive | – |
| COC(=O)C(C)Oc1ccc(Oc2ncc(C(F)(F)F)cc2Cl)cc1 (stereo not given) | – | 64.6 µM (active) |
| CC(O)COCC(C)O (stereo not given) | inactive | – |
| CC1(C)[C@H](C=C(Cl)Cl)[C@H]1C(=O)OCc1cccc(Oc2ccccc2)c1 | inactive | – |
| O=c1cc[nH]cc1 | inactive | – |
| CCOC(=O)C=Cc1ccccc1 | inactive | – |
| S=c1[nH][nH]c(=S)s1 | inactive | – |

| SMILES | outcome | AC50 |
| --- | --- | --- |
| COc1ccc(N)c(C)c1 | inactive | – |
| CC(=O)c1ccc(O)cc1 | inactive | – |
| NC(N)=S | inactive | – |
| COC(=O)c1ccc(C(=O)OC)cc1 | inactive | – |
| O=S1(=O)CC=CC1 | inactive | – |
| C#C[C@]1(O)CC[C@H]2[C@@H]3CCc4cc(O)ccc4[C@H]3CC[C@@]21C | inactive | 67.3 µM (active) and 60.7 µM (active) and 26.4 µM (active) |
| CC/C=C\CCOC(C)OCC (stereo not given) | inactive | – |
| CC(=O)CCC=C(C)CCC=C(C)C | inactive | – |
| CCOC(=O)COC(=O)c1ccccc1C(=O)OCC | inactive | – |
| CC=CC(=O)C1=C(C)C=CCC1(C)C | inactive | – |
| CC1=CC(C)C(C=O)C(C)C1 (stereo not given) (tested in a mixture with another compound) | inactive | – |
| CCCCCCCOC(C)=O | inactive | – |
| O=C(c1ccc(OCCN2CCCCC2)cc1)c1c(-c2ccc(O)cc2)sc2cc(O)ccc12 | inactive | 11.1 µM (active) and 15.6 µM (active) |
| CC/C=C\C#N | inactive | – |
| C[N+](C)(C)CCO | inactive | – |
| C=C(C)CCCC(C)CCO (stereo not given) | inactive | – |
| CCCCCCCCCCCCOC(C)=O | inactive | – |
| Cc1ccncc1 | inactive | – |
| O=S1(=O)CC(Cl)(Cl)C(Cl)(Cl)C1 | inactive | – |
